Test results from PubChem BioAssay (NCI).
This is part of a sample that, as a whole, favours compounds with a hit. Of some 83,000 tested, about 20% had one in any assay.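 Values shown are percent growth following 48 h exposure of cells in 96-well plates to a single concentration of compound; below 10 was considered active.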 Values without a mark were called inactive. Calls of active or inactive are those of the source.

Legend:
Assay in all cases: NCI-60 one-dose screen, 48 h (100 = growth as untreated, 0 = no growth, -100 = all killed)
Settings in all cases: 10 µM unless noted
RPMI-8226 leukemia = test system: RPMI-8226 leukemia
OVCAR-8 ovarian = test system: OVCAR-8 ovarian
OVCAR-5 ovarian = test system: OVCAR-5 ovarian
OVCAR-4 ovarian = test system: OVCAR-4 ovarian
SK-OV-3 ovarian = test system: SK-OV-3 ovarian
IGROV1 ovarian = test system: IGROV1 ovarian
OVCAR-3 ovarian = test system: OVCAR-3 ovarian
HS 578T breast = test system: HS 578T breast
NCI/ADR-RES ovarian = test system: NCI/ADR-RES ovarian
T-47D breast = test system: T-47D breast
BT-549 breast = test system: BT-549 breast
MDA-MB-435 melanoma = test system: MDA-MB-435 melanoma
SW-620 colon = test system: SW-620 colon
MCF7 breast = test system: MCF7 breast
HCT-116 colon = test system: HCT-116 colon
HCC-2998 colon = test system: HCC-2998 colon
KM12 colon = test system: KM12 colon

Row | Structure (SMILES) | growth (RPMI-8226 leukemia) [%] | growth (OVCAR-8 ovarian) | growth (OVCAR-5 ovarian) [%] | growth (OVCAR-4 ovarian) | growth (SK-OV-3 ovarian) [%] | growth (IGROV1 ovarian) | growth (OVCAR-3 ovarian) | growth (HS 578T breast) | growth (NCI/ADR-RES ovarian) | growth (T-47D breast) [%] | growth (BT-549 breast) [%] | growth (MDA-MB-435 melanoma) | growth (SW-620 colon) | growth (MCF7 breast) | growth (HCT-116 colon) | growth (HCC-2998 colon) [%] | growth (KM12 colon) [%]
1 | Cc1ccc(-c2nn(C)c(=O)c3noc(-c4ccc(C)cc4)c23)cc1 | 20.4 | 43.8% | 57.4 | 61.4% | 26.7 | 48.2% | 8.74% (active) | 28% | 30.4% | 24.2 | 30.8 | -5.41% (active) | 21.1% | 30% | 37.5% | 70.8 | 35.9
2 | CCCCCCN1C(=O)/C(=c2\sc3n(c2=O)C2C(NN=3)N(CC)C(=O)N2CC)c2ccccc21 (stereo not drawn) | 44.6 | -22.3% (active) | 32.4 | -35.5% (active) | 54.8 | 24.2% | -50.2% (active) | 4.83% (active) | -23.1% (active) | 16.2 | 41.3 | -49.2% (active) | -38.3% (active) | -10.4% (active) | -37.3% (active) | 83.5 | 16.6
3 | Cc1cc2nc3cc(C)c(N)cc3[n+](-c3ccccc3)c2cc1N | 41.4 | 40.7% | 103 | 36.4% | 91.3 | 79.4% | 26.2% | 59.2% | 101% | 14 | 18.5 | 67.2% | 72.9% | 32.7% | 33.1% | 56.6 | 28
4 | CCc1ccc2nc(NC(=O)Cc3csc(NC(=O)c4ccco4)n3)sc2c1 | 55.8 | 43.3% | 83.1 | 43.1% | 65.1 | -9.65% (active) | 64.1% | 31.4% | 77.5% | 55.1 | 57.4 | 90.6% | 101% | 18.3% | 78% | 101 | 78.6
